The panel holds about 83,000 compounds, 20% with a hit somewhere; the sample as a whole holds those more often.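 A percent growth of 40 corresponds to 60% growth inhibition; 0 means no net growth; -100 means all cells died. Active threshold: below 10.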 Calls of active or inactive are those of the source.

For the experiment, the system named is A549/ATCC NSCLC. Description: NCI-60 one-dose screen, 48 h (100 = growth as untreated, 0 = no growth, -100 = all killed). To be noted: 10 µM unless noted.
Turning to `O=S(=O)(NCCNc1cc(-c2cn(-c3ccccc3)nc2-c2cccc(O)c2)ccn1)c1ccc(C(F)(F)F)cc1`, the growth was 41.6% (inactive).

For `Cc1cc(C)c(NC(=O)c2sc3nc4c(cc3c2N)CCCC4)c(C)c1`, the growth was 50.1% (inactive).

Turning to `C/C(=N\Nc1cc(C)c2ccccc2n1)c1ccccn1`, the growth was -0.781% (active).

On to `C=C1C(=O)O[C@H]2[C@H]1CC/C(Cn1cc(-c3ccc(OC)cc3)nn1)=C\CC[C@@]1(C)O[C@@H]21`, for which the growth was 57.3% (inactive).

In the case of `COC(=O)[C@]12CC[C@@H](C)[C@H](C)[C@@H]1C1=CC[C@@H]3[C@@]4(C)C[C@@H](OC(C)=O)[C@H](OC(C)=O)[C@@](C)(COC(C)=O)[C@@H]4[C@H](O)C[C@@]3(C)[C@]1(C)CC2`, the growth was 7.91% (active).

As to `COc1cccc(-c2nn(-c3ccccc3)cc2-c2ccnc(NCCCNS(=O)(=O)c3ccc(Cl)cc3)c2)c1`, the growth was 39.9% (inactive).

Regarding `O=c1c(CNc2ccc(S(=O)(=O)Nc3ncccn3)cc2)coc2ccccc12`, the growth is 93.5% (inactive).

As for `COc1ccc(-c2cc(/C=C/C(=O)c3ccc(OC)c(OC)c3)[nH]n2)cc1`, the growth was 29.2% (inactive).

For the molecule `C#Cc1cc2c(N)c(C(=O)c3cc(OC)c(OC)c(OC)c3)[nH]c2cc1OC`, the growth was 45.4% (inactive).

`O=S(=O)(NCCNc1cc(-c2cn(-c3ccccc3)nc2-c2cccc(O)c2)ccn1)c1ccc(F)cc1`: the growth is 26.9% (inactive).

As to `c1ccc2[nH]c(-c3cc(-c4ccc5c(c4)OCO5)n[nH]3)nc2c1`, the growth was 58.8% (inactive).

`COc1cccc(-c2nn(-c3ccccc3)cc2-c2ccnc(NCCCNS(=O)(=O)c3cccc(F)c3)c2)c1`: the growth is 27.4% (inactive).
